Experimental findings from PubChem BioAssay (EPA / NIEHS) are described below.

“And” between values parts separate entries of the source, which are not always exact repeats. Equal entries are not always repeated. A structure can be active in one record and inactive in another. The source made the active and inactive calls. Rule for the calls: active = hit-call score of the fitted dose curve at least 0.9, where 1 is the maximum; inactive = score below 0.9.

What all share (conditions): mRNA level, 48 h; actives raise or lower the signal
Read-out in test [1]: solute carrier (SLC22A1), SLC22A1 (gene 6580)
The test can be described thus: LTEA_HepaRG_SLC22A1: Life Technologies and Expression Analysis (LTEA) Assay for solute carrier (SLC22A1) using HepaRG (AID 2283524). In outline: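 qRT-PCR readout (TaqMan, Fluidigm arrays) of SLC22A1 transcript, normalized to three housekeeping genes; bidirectional curve fit relative to 0.5% DMSO vehicle. Differentiated human HepaRG cells, 48 h chemical exposure, top concentration 100 uM, half-log steps, eight points.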

Read-out in test [2]: Pyruvate Dehydrogenase Kinase 4 (PDK4), PDK4 (gene 5166)
Briefly: LTEA_HepaRG_PDK4: Life Technologies and Expression Analysis (LTEA) Assay for Pyruvate Dehydrogenase Kinase 4 (PDK4) using HepaRG (AID 2283525). In outline: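 HepaRG (human liver line), 48 h chemical exposure, 8-pt half-log CRC top 100 uM, 0.5% DMSO vehicle, duplicates. Readout: TaqMan qRT-PCR of PDK4 mRNA, housekeeping-normalized; gain/loss fit relative to DMSO baseline.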

Read-out in test [3]: NAD(P)H dehydrogenase [quinone] 1 (NQO1), NQO1 (gene 1728)
The test can be described thus: LTEA_HepaRG_NQO1: Life Technologies and Expression Analysis (LTEA) Assay for NAD(P)H dehydrogenase [quinone] 1 (NQO1) using HepaRG (AID 2283526). The procedure, abridged:
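In this assay, gene expression is read by qRT-PCR after 48 h exposure of HepaRG cells to eight concentrations (max 100 uM, half-log) in 0.5% DMSO. Each chemical runs in duplicate, and activity is scored relative to vehicle.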

Read-out in test [4]: Nuclear factor erythroid 2-related factor 2 (Homo sapiens) (UniProt Q16236)
The test can be described thus: LTEA_HepaRG_NFE2L2: Life Technologies and Expression Analysis (LTEA) Assay for Nuclear factor erythroid 2-related factor 2 (NFE2L2) Transcription Factor using HepaRG (AID 2283527).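 For outcome: TaqMan qRT-PCR transcript level normalised to ACTB GAPDH and POLR2A housekeeping genes.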 In outline:
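HepaRG, 48 h dosing, 8-pt half-log series from 100 uM in 0.5% DMSO, duplicates. Read-out: NFE2L2 mRNA by qRT-PCR (ACTB/GAPDH/POLR2A normalization). Bidirectional curve fit vs DMSO baseline.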

Read-out in test [5]: succinate dehydrogenase complex iron sulfur subunit B (SDHB), SDHB (gene 6390)
Briefly: LTEA_HepaRG_SDHB: Life Technologies and Expression Analysis (LTEA) Assay for succinate dehydrogenase complex iron sulfur subunit B (SDHB) using HepaRG (AID 2283528). In outline: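 Readout is SDHB transcript level by qRT-PCR, normalised to three housekeeping genes and fitted bidirectionally against 0.5% DMSO vehicle. Human HepaRG cells were treated for 48 h at up to 100 uM.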

Read-out in test [6]: Signal transducer and activator of transcription 3 (Homo sapiens) (UniProt P40763)
Briefly: LTEA_HepaRG_STAT3: Life Technologies and Expression Analysis (LTEA) Assay for Signal transducer and activator of transcription (STAT3) using HepaRG (AID 2283529). The procedure, abridged:
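HepaRG, 48 h exposure, 8-pt half-log series (top 100 uM), 0.5% DMSO vehicle, duplicates. Readout: STAT3 transcript by Fluidigm qRT-PCR, housekeeping-normalized; bidirectional fit vs DMSO baseline.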

Read-out in test [7]: solute carrier (SLCO1B1), SLCO1B1 (gene 10599)
The test can be described thus: LTEA_HepaRG_SLCO1B1: Life Technologies and Expression Analysis (LTEA) Assay for solute carrier (SLCO1B1) using HepaRG (AID 2283530). In outline: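 Differentiated human HepaRG cells, plated 48 h, switched to serum-free induction medium and exposed in duplicate for 48 h to 8 half-log concentrations (top 100 uM) in 0.5% DMSO. SLCO1B1 mRNA by TaqMan qRT-PCR, normalized to ACTB/GAPDH/POLR2A.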

Read-out in test [8]: Transforming Growth Factor (TGFB1), TGFB1 (gene 7040)
Briefly: LTEA_HepaRG_TGFB1: Life Technologies and Expression Analysis (LTEA) Assay for Transforming Growth Factor (TGFB1) Transporter using HepaRG (AID 2283533). In outline: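 Differentiated human HepaRG cells in serum-free induction medium were exposed in duplicate for 48 h to eight concentrations (top 100 uM, half-log steps, 0.5% DMSO). TGFB1 mRNA was quantified by qRT-PCR, normalized to ACTB, GAPDH, POLR2A, and fitted bidirectionally against DMSO.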

Read-out in test [9]: sulfotransferase 2A1 (SULT2A1), SULT2A1 (gene 6822)
Briefly: LTEA_HepaRG_SULT2A1: Life Technologies and Expression Analysis (LTEA) Assay for sulfotransferase 2A1 (SULT2A1) using HepaRG (AID 2283531). In outline: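 Differentiated human HepaRG cells in serum-free induction medium were exposed for 48 h to eight half-log concentrations (top 100 uM, 0.5% DMSO). SULT2A1 mRNA was measured by qRT-PCR, normalized to ACTB, GAPDH and POLR2A, and fitted bidirectionally against DMSO.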

Read-out in test [10]: Transforming Growth Factor (TGFA), TGFA (gene 7039)
The test can be described thus: LTEA_HepaRG_TGFA: Life Technologies and Expression Analysis (LTEA) Assay for Transforming Growth Factor (TGFA) using HepaRG (AID 2283532). The procedure, abridged:
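qRT-PCR read-out of TGFA transcript, normalized to three housekeeping genes, fitted bidirectionally against 0.5% DMSO baseline. Human HepaRG cultures received chemicals for 48 h at eight half-log concentrations, top 100 uM.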

Nuclear factor erythroid 2-related factor 2 (Homo sapiens), sequence (Q16236 whole entry, looked up): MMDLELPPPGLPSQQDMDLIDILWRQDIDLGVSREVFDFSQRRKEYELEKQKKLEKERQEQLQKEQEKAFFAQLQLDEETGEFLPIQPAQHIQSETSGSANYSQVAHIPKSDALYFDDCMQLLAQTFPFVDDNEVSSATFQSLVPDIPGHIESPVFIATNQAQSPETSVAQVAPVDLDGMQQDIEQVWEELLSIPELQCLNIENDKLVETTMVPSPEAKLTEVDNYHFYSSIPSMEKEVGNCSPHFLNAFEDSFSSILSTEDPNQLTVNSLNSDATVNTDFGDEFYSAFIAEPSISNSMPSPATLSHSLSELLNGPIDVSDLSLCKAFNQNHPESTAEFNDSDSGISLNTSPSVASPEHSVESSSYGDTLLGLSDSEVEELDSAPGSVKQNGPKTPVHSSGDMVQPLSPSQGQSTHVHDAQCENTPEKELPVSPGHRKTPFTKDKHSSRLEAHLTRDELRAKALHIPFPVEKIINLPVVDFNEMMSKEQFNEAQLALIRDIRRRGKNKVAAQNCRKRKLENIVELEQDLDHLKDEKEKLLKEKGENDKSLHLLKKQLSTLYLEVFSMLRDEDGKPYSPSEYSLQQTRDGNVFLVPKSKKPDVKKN
Signal transducer and activator of transcription 3 (Homo sapiens), sequence (P40763 whole entry, looked up): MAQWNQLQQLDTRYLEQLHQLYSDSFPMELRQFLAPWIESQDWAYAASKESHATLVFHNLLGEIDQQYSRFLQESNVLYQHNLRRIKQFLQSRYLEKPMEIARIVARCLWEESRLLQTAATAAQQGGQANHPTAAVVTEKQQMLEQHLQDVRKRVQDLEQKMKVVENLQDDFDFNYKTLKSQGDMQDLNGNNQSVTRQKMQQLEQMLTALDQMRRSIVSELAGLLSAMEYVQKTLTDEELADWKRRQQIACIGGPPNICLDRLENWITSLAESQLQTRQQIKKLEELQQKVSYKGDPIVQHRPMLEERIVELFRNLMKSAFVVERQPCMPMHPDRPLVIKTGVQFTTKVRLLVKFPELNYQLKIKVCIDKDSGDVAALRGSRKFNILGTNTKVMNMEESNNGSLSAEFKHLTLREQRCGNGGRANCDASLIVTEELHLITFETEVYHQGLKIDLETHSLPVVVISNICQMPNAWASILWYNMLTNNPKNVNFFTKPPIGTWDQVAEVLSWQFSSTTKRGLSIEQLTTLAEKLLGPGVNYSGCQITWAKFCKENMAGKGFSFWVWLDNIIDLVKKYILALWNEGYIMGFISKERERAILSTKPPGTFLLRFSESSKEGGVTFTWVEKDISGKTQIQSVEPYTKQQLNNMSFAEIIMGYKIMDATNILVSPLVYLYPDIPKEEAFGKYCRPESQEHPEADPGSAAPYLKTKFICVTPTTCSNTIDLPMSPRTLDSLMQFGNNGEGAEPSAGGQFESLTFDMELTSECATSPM

What is called AC50 is the midpoint of the concentration-response curve, whichever way the signal moves. In the case of `N[C@@H](Cc1cc(I)c(Oc2ccc(O)c(I)c2)c(I)c1)C(=O)O`, the AC50 in test [1] was 65.7 µM (active); in test [2] it was 11.1 nM (active); in test [7], 27.5 µM (active); in test [8] it was 63.2 µM (active). Besides, the compound was classed as inactive in test [3], in test [4], in [5] and in [6].

Turning to `c1ccc(Nc2ccccc2)cc1`, the result in test [1], in test [2], in test [3], in test [4], in [5] and in [6] was inactive. Further, the compound was classed as inactive in test [7], in [9] and in [8].

In the case of `CC(C)(c1ccc(O)cc1)c1ccc(O)cc1`, the result in test [1], in [3], in [4], in [5], in test [6] and in test [7] was inactive. In test [8], the result was inactive. The values for the AC50 in test [5] and in test [7] were 5 nM (active) and 9.92 µM (active), respectively.

With `O=C(O)c1ccccc1`, the result in [1], in [3], in test [4], in [5], in [6] and in test [7] was inactive. The compound was classed as inactive in test [9] and in [8].

As for `C[C@]12C[C@H](O)[C@H]3[C@@H](CCC4=CC(=O)CC[C@@]43C)[C@@H]1CC[C@@H]2C(=O)CO`, the outcome in [1], in test [3], in test [4], in [5], in test [6] and in test [8] was inactive. Also, the concentration at half-maximal activity (AC50) was 50 µM (active) in test [7] and 66.4 µM (active) in test [9].

Take `CCCCOCCOCCOCc1cc2c(cc1CCC)OCO2`: the result in [1], in [3], in test [5], in test [6] and in test [8] was inactive. Also, the AC50 in test [4] was 9.6 µM (active); in test [7] it was 8.47 µM (active); in test [9], 6.8 µM (active).

With `Cc1nn(C)c(Oc2ccccc2)c1C=NOCc1ccc(C(=O)OC(C)(C)C)cc1`, the AC50 is 12.3 µM (active) in test [1], 33 µM (active) in test [4], 23.2 µM (active) in test [7] and 63.2 µM (active) in test [8]. Besides, the compound was classed as inactive in test [2], in test [3], in test [5] and in test [6].

`CCSC(=O)N(CC(C)C)CC(C)C`: the result in test [1], in [3], in test [4], in [5], in [6] and in [7] was inactive. For the same compound, the compound was called inactive in [9] and in test [8].

Consider `S=C(S)NCCNC(=S)S.[Mn+2].[S-]C([S-])=NCCN=C([S-])[S-].[Zn+2]`, for which the AC50 in test [1] is 985 nM (active) and 1.14 µM (active) and 908 nM (active); in test [3], 903 nM (active); in [4], 255 nM (active) and 539 nM (active); in [5] it was 601 nM (active) and 552 nM (active) and 792 nM (active); in test [6], 809 nM (active) and 549 nM (active) and 297 nM (active); in [7], 1.25 µM (active) and 1.22 µM (active) and 1.54 µM (active). Also, the result in test [3], in test [4] and in [8] was inactive.

As for `CCOC(=O)COc1cc(-n2ncc(C(F)(F)F)c(C)c2=O)c(F)cc1Cl`, the result in test [1], in test [3], in test [4], in test [5], in [6] and in test [7] was inactive. The compound was classed as inactive in test [9], in [10] and in test [8].

For the compound `S=C([S-])NCCNC(=S)[S-].[Mn+2]`, the concentration at half-maximal activity (AC50) in test [1] was 2.8 µM (active); in [2], 5860 nM (active); in test [5], 1770 nM (active); in test [6], 1.94 µM (active); in test [7], 3.85 µM (active); in test [10] it was 7.01 µM (active). Also, the outcome in [3], in [4] and in test [8] was inactive.

In the case of `CCOC(=O)c1ccc(O)cc1`, the result in test [1], in [2], in [3], in test [4], in test [5] and in test [6] was inactive. Further, the result in [7], in test [9], in test [10] and in test [8] was inactive.
